The panel holds about 79,000 compounds, 15% with a hit somewhere; the sample as a whole holds those more often. Calls of active or inactive are those of the source. Rule as the data show it: active = growth inhibition above about 70%; inactive = the rest.
Experiments:
[1] = NCI Yeast Anticancer Drug Screen. Data for the rad50 strain (AID 155);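 also: 0% = growth of vehicle-only cultures of the same strain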; settings: S. cerevisiae rad50 strain growth inhibition; at 50.0 µM; stronger effect = higher value
How it was run: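 Vehicle-treated cultures provide the reference for the growth inhibition reported for compound-exposed, repair-deficient yeast.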

[2] = NCI Yeast Anticancer Drug Screen. Data for the mec2-1 strain (AID 157); settings: S. cerevisiae mec2-1 strain, at 50.0 µM, stronger effect = higher value
How it was run: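 Strain: mec2-1 (DNA repair/cell cycle alteration). Compound exposure, then growth measured; inhibition expressed relative to vehicle.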

[3] = NCI Yeast Anticancer Drug Screen. Data for the sgs1 mgt1 strain (AID 161);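 also: 0% = growth of cultures given vehicle only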; settings: S. cerevisiae sgs1 mgt1 strain, at 50.0 µM, stronger effect = higher value
How it was run: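 Test agents were incubated with a DNA-repair-mutant yeast strain. Growth was then read and compared against vehicle-treated controls.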

[4] = NCI Yeast Anticancer Drug Screen. Data for the cln2 rad14 strain (AID 165);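 also: 0% = growth equal to vehicle treated cultures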; settings: S. cerevisiae cln2 rad14 strain, at 50.0 µM, stronger effect = higher value
How it was run: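 Compounds are applied to the cln2 rad14 yeast strain, and growth is then compared with that of vehicle-treated cultures to give inhibition.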

[5] = NCI Yeast Anticancer Drug Screen. Data for the bub3 strain (AID 167); settings: S. cerevisiae bub3 mutant strain, at 50.0 µM, stronger effect = higher value
How it was run: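 Mutant yeast screening strain plus compound; vehicle-treated cultures serve as the 0% inhibition reference.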

[6] = NCI Yeast Anticancer Drug Screen. Data for the mlh1 rad18 strain (AID 175); settings: S. cerevisiae mlh1 rad18 strain growth inhibition; at 50.0 µM; stronger effect = higher value
How it was run: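 Read-out is yeast growth inhibition, calculated against vehicle-only controls. The compound was applied to a strain engineered with DNA damage repair alterations.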

Row | SMILES | growth inhibition [1] | growth inhibition [2] | growth inhibition [3] | growth inhibition [4] | growth inhibition [5] | growth inhibition [6]
1 | CN(c1c(Cl)cccc1Cl)S(=O)(=O)c1ccccc1[N+](=O)[O-] | -38.5% (inactive) | -49.5% (inactive) | -15.5% (inactive) | 20% (inactive) | -1.1% (inactive) | -4.5% (inactive)
2 | c1ccc2c(c1)NC1(CCCCC1)S2 | 5.35% (inactive) | -13.1% (inactive) | 39.5% (inactive) | 11.6% (inactive) | 5% (inactive) | 11.9% (inactive)
3 | O=C(CCc1ccccc1Cl)CC(=O)CC(O)(c1ccccc1)c1ccccc1 | 68% (inactive) | 57.5% (inactive) | 70.5% (active) | 42.2% (inactive) | 39.4% (inactive) | 61.9% (inactive)
4 | CCB1OC2C(COC(C)=O)OC(OC(C)=O)C2O1 (stereo not drawn) | -7.4% (inactive) | -9.6% (inactive) | -9.55% (inactive) | -9.25% (inactive) | -6.9% (inactive) | -10.1% (inactive)
5 | Cc1c(O)c2cccc(-c3ccccc3)c2oc1=O | 5.8% (inactive) | 17.5% (inactive) | 11.1% (inactive) | -6.3% (inactive) | -4.8% (inactive) | 17.6% (inactive)
6 | Cc1cc(C)nc(NS(=O)(=O)c2ccc(NC(=O)c3cccc4c(Nc5ccc(S(=O)(=O)N=C(N)N)cc5)c5ccccc5nc34)cc2)n1 | 0.75% (inactive) | 14.7% (inactive) | -10.5% (inactive) | 37.5% (inactive) | 26.1% (inactive) | 15.9% (inactive)
7 | S=C(SSSC(=S)N(C1CCCCC1)C1CCCCC1)N(C1CCCCC1)C1CCCCC1 | 1.5% (inactive) | 3.7% (inactive) | 10.1% (inactive) | 1.45% (inactive) | -5.9% (inactive) | 17.2% (inactive)
8 | NC(=O)C(=O)C(c1ccccc1)S(=O)(=O)Cc1ccccc1 (stereo not drawn) | -59.5% (inactive) | -39.1% (inactive) | -40.3% (inactive) | -13.7% (inactive) | -25.4% (inactive) | -32.1% (inactive)
9 | CCOC(=O)C1(Cc2ccc3c(c2)CCC3)Cc2cc3c(cc2C1=O)CCC3 (stereo not drawn) | -11.1% (inactive) | -28.1% (inactive) | -17.9% (inactive) | 19.1% (inactive) | 14.2% (inactive) | -2.55% (inactive)
10 | CCOC(=O)C1(C)Sc2ccccc2N=C1c1ccccc1 (stereo not drawn) | 25.9% (inactive) | 48.5% (inactive) | 45.5% (inactive) | 7.35% (inactive) | 26.1% (inactive) | 17.6% (inactive)
11 | Cc1cn(C2CC(N(C)C)C(CO)O2)c(=O)[nH]c1=O (stereo not drawn) | -28.2% (inactive) | -25.8% (inactive) | -18.4% (inactive) | 12.3% (inactive) | -28.3% (inactive) | -34.8% (inactive)
12 | COc1cc(/C=C/C(=O)O)cc(OC)c1O | 5.65% (inactive) | -5.05% (inactive) | -22.9% (inactive) | 23.1% (inactive) | 10.8% (inactive) | 16.5% (inactive)
13 | O=C(NCCSC(=O)Nc1ccccc1)Nc1ccccc1 | 0% (inactive) | 14.8% (inactive) | 5.25% (inactive) | -10% (inactive) | 29.1% (inactive) | 8.55% (inactive)
14 | CCOC(=O)C(CS(=O)(=O)N(CC)CC)NC(=O)c1ccccc1 (stereo not drawn) | -1.4% (inactive) | -10.6% (inactive) | 2.9% (inactive) | -10.8% (inactive) | 5.15% (inactive) | -18.6% (inactive)
15 | O=C(O)CCNCC(=O)O | -28.1% (inactive) | -32.6% (inactive) | -21.9% (inactive) | 3.2% (inactive) | -21.7% (inactive) | -23.6% (inactive)
16 | CCC1(C)CC(=O)N(C/C=C(\C)CCC(=O)O)C(=O)C1 | -3.35% (inactive) | 4.5% (inactive) | -0.45% (inactive) | -8.4% (inactive) | 7% (inactive) | -7.45% (inactive)
17 | CC(=O)N(c1ccc(F)c(F)c1)c1ccc(F)c(F)c1 | -18.3% (inactive) | -5.55% (inactive) | -0.9% (inactive) | 1.5% (inactive) | 19.6% (inactive) | 14.2% (inactive)
18 | CCNCCNC(=O)c1ccc(I)cc1 | -33.9% (inactive) | -7.2% (inactive) | -4.2% (inactive) | 6.65% (inactive) | -14.8% (inactive) | -10.8% (inactive)
19 | CCOC(CN=Cc1ccc2c(c1)Sc1ccccc1O2)OCC | 73.1% (active) | 46.1% (inactive) | 88.2% (active) | 55.2% (inactive) | 64.8% (inactive) | 89.5% (active)

Row | SMILES | growth inhibition [1] | growth inhibition [2] | growth inhibition [3] | growth inhibition [4] | growth inhibition [5] | growth inhibition [6]
20 | Cc1c(C(=O)CC(=O)C(=O)NC2C3CC4CC(C3)CC2C4)[n+](=O)c2ccccc2n1[O-] (stereo not drawn) | -11.1% (inactive) | 0.8% (inactive) | -26.7% (inactive) | 16.3% (inactive) | -9.8% (inactive) | -20.4% (inactive)
21 | CCOC(=O)c1sc(C(=O)OCC)c(O)c1O | 97% (active) | 95.5% (active) | 97.8% (active) | 58.4% (inactive) | 95.7% (active) | 97% (active)
22 | CCCCCCCCCCCCCCC(CCCCCCCCCCCCCC)c1ccccc1 | 38.4% (inactive) | -1.25% (inactive) | 11.6% (inactive) | -29.4% (inactive) | -2.65% (inactive) | 12.2% (inactive)
23 | COc1ccc2[nH]c3c(C)c4c(c(C)c3c2c1)CN(C)CC4 | 3.7% (inactive) | 4.95% (inactive) | -17.2% (inactive) | -1.25% (inactive) | -7.6% (inactive) | -5.85% (inactive)
24 | O=C(O)C1C2CC(C(Br)C2Br)C1C(=O)O (stereo not drawn) | -6.55% (inactive) | 0.75% (inactive) | -21.7% (inactive) | 9.9% (inactive) | -5.85% (inactive) | -12.2% (inactive)
25 | COc1ccc(/C=C2\NC(=S)N(/C=C3\C(=O)Oc4ccccc4C3=O)C2=O)cc1OC | -5.85% (inactive) | -17.6% (inactive) | 13.1% (inactive) | -7.85% (inactive) | -13.8% (inactive) | 6.4% (inactive)
26 | O=[N+]([O-])c1ccc(OC2OC(CO)C(O)C(O)C2O)cc1 (stereo not drawn) | 31.2% (inactive) | -0.45% (inactive) | -4.7% (inactive) | 5.1% (inactive) | 24% (inactive) | 10.2% (inactive)
27 | CN1CCC(c2ccccc2)(c2ccccc2)OC1c1ccccc1 (stereo not drawn) | 1.65% (inactive) | -12.2% (inactive) | -7.85% (inactive) | 1.35% (inactive) | 8.85% (inactive) | -18.2% (inactive)
28 | CC1CC=CCC1C(=O)OC/C=C/COC(=O)C1CC=CCC1C (stereo not drawn) | 29.4% (inactive) | -19.9% (inactive) | 8.65% (inactive) | -9.9% (inactive) | 14.9% (inactive) | -4.65% (inactive)
29 | CC(=O)O[C@]12CCCC1C1(O)C(O)CCCC12 (stereo partly drawn) | -30.7% (inactive) | -50.1% (inactive) | -72.3% (inactive) | -9.55% (inactive) | -30.6% (inactive) | -34.6% (inactive)
30 | CSc1c(C#N)c2c(Cl)ncnc2n1C(C)=O | 1.7% (inactive) | 14.3% (inactive) | 9.95% (inactive) | -71.5% (inactive) | -7.5% (inactive) | 5.35% (inactive)
31 | O=C(OC1CCCCC1)C(=O)OC1CCCCC1 | 3.3% (inactive) | -2.3% (inactive) | 1.35% (inactive) | -37.2% (inactive) | -5.45% (inactive) | 14% (inactive)
32 | CC(=O)NC(CSCN(C)c1nc(N(C)C)nc(N(C)C)n1)C(=O)O (stereo not drawn) | 7.5% (inactive) | -3.45% (inactive) | 2.95% (inactive) | 5.6% (inactive) | 8.2% (inactive) | 13.8% (inactive)
33 | S=C1CC(c2ccccc2)Sc2ccccc2N1 (stereo not drawn) | -1.45% (inactive) | 1.85% (inactive) | 13.9% (inactive) | 1.8% (inactive) | 30.3% (inactive) | -25.6% (inactive)
34 | Cc1n[nH]c(=S)n1N | -9.4% (inactive) | -1.9% (inactive) | -24.4% (inactive) | -25.9% (inactive) | -14.5% (inactive) | -3.5% (inactive)
35 | NNC(=O)C(=O)N/N=C1/CCCC1C(=O)CCC(=O)Nc1ccc(Cl)cc1 (stereo not drawn) | -4% (inactive) | -14.2% (inactive) | 0% (inactive) | -0.2% (inactive) | 0.3% (inactive) | -6.9% (inactive)
36 | O=C1CC2C3CC(Br)C4C3CC2C14 (stereo not drawn) | 4.95% (inactive) | -0.25% (inactive) | 1.75% (inactive) | 6.5% (inactive) | 7.2% (inactive) | 4.75% (inactive)
37 | CC(=O)OC1C(COS(=O)(=O)c2ccc(C)cc2)OCOC(COS(=O)(=O)c2ccc(C)cc2)C1OC(C)=O (stereo not drawn) | 0.2% (inactive) | 4.4% (inactive) | -0.55% (inactive) | -26.2% (inactive) | -0.7% (inactive) | 18.4% (inactive)
38 | CC1=NNC(=O)C1CCS (stereo not drawn) | -3.55% (inactive) | 4.35% (inactive) | -1.45% (inactive) | -3.1% (inactive) | -8% (inactive) | -7.4% (inactive)
